High-throughput results as filed in PubChem BioAssay.
Giardia FBPA inh-1 – qHTS Assay for Inhibitors of Fructose-1,6-bisphosphate Aldolase from Giardia Lamblia. A8B2U2. AID 2451, 2010. Potency, µM (titrated, usually from 59.6 µM), inactives show at the top dose activity, negative = inhibition, usual class: inhibitors. purified Giardia FBPA. hit rate 0.71% among 290,000; also: % is scaled to controls: 0 for no effect and ±100 for the full control effect; nearly all actives have a fitted effect of over 55% in size
Target sequence (A8B2U2 whole entry, looked up): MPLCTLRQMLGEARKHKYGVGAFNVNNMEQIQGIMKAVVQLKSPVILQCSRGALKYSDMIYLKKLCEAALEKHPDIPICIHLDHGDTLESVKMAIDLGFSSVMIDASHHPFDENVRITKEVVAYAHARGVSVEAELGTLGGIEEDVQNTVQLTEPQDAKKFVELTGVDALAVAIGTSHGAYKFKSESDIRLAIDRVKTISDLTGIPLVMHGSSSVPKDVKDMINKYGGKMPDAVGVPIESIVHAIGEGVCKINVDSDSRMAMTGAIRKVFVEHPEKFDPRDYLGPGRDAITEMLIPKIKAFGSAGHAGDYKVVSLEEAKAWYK
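Giardia FBPA (40 nM reagent) was preincubated 10 min at RT with compound (up to 57.5 uM final), then substrate plus GAPDH/TPI/NAD/arsenate coupling system with diaphorase/resazurin was added; resorufin fluorescence (525/598 nm) was read after 20 min.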
SARS PLP yeast – qHTS of Yeast-based Assay for SARS-CoV PLP. hit rate 0.19% among 330,000. S. cerevisiae expressing SARS-CoV PLpro, growth rescue. Potency, µM (titrated, usually from 32.9 µM), for inactives: at the highest dose activity, positive = growth rescue, usual class: activators. AID 485353, 2010; calls by dose curve; also: 0% is about no effect; nearly all actives have a fitted effect of over 55% in size
AmpC inh no detg – qHTS Inhibitors of AmpC Beta-Lactamase (assay without detergent); AmpC nitrocefin hydrolysis, absorbance 480 nm, 0.0001% Triton; Potency, µM (doses to about 57.1 µM), without a hit: at the top dose activity change, negative = inhibition, hits mostly inhibitors; hit rate 0.52% among 330,000; AID 485341, 2010;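 also: plate controls were no compound for no effect and no enzyme for full effect; nearly all actives have a fitted effect of over 20% in size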
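20 mM phosphate pH 7.0 + 0.01% (detergent screen) or 0.0001% Triton X-100; 5.3 nM AmpC reagent; cpd preinc 15 min RT; nitrocefin (800 uM stock) to start; A480 q20 s × 4 min; Activity was normalised to no-enzyme and no-compound control wells.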
AmpC detergent – qHTS Inhibitors of AmpC Beta-Lactamase (assay with detergent) | P00811 | AmpC hydrolysis of nitrocefin, absorbance 480 nm, 0.01% Triton | Potency, µM (series often up to 114 µM), inactives show at the highest dose activity change, negative = inhibition, actives largely listed as inhibitors | hit rate 0.041% among 370,000;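 also: 0% = no-compound wells and -100% = no-enzyme wells; nearly all actives have a fitted effect of over 25% in size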
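20 mM phosphate pH 7.0 + 0.01% (detergent screen) or 0.0001% Triton X-100; 5.3 nM AmpC reagent; cpd preinc 15 min RT; nitrocefin (800 uM stock) to start; A480 q20 s × 4 min; Activity was normalised to no-enzyme and no-compound control wells.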
Giardia growth – qHTS Assay for Inhibitors of Fructose-1,6-bisphosphate Aldolase from Giardia Lamblia: Giardia lamblia growth inhibition. shares compounds with Giardia FBPA inh-1. Giardia lamblia trophozoite growth inhibition. Potency, µM (doses to about 57.5 µM), inactives show top-dose activity change, negative = inhibition, hits mostly inhibitors. hit rate 5% among 1,500;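 also: trophozoites exposed to compound for 48 h at 37 °C; % is scaled to controls: 0 for no effect and ±100 for the full control effect; nearly all actives have a fitted effect of over 70% in size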
Mammalian tox – qHTS Assay for Inhibitors of Fructose-1,6-bisphosphate Aldolase from Giardia Lamblia: Mammalian cellular toxicity; AID 2786, 2010; mammalian cell viability counter-screen, qHTS; hit rate 4% among 1,500; Potency, µM (top dose mostly 57.5 µM), without a hit: top-dose viability change, negative = toxicity, actives largely listed as inhibitors; shares compounds with Giardia FBPA inh-1;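 also: Chinese hamster ovary cells used as mammalian cytotoxicity surrogate; viability measured as cellular ATP by luminescence; compound exposure lasted 48 h before reading; % is scaled to controls: 0 for no effect and ±100 for the full control effect; nearly all actives have a fitted effect of over 60% in size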
Giardia FBPA inh-2 – qHTS Assay for Inhibitors of Fructose-1,6-bisphosphate Aldolase from Giardia Lamblia: Primary screen confirmation | shares compounds with Giardia FBPA inh-1 | purified Giardia aldolase enzyme activity, qHTS | Potency, µM (titrated, usually from 57.5 µM), for the others: at the highest dose activity change, negative = inhibition, hits mostly inhibitors | hit rate 5% among 1,500 | AID 2787, 2010; also: % is scaled to controls: 0 for no effect and ±100 for the full control effect; nearly all actives have a fitted effect of over 45% in size
Rabbit aldolase – qHTS Assay for Inhibitors of Fructose-1,6-bisphosphate Aldolase from Giardia Lamblia: Rabbit FBPA Selectivity; shares compounds with Giardia FBPA inh-1; Rabbit muscle FBPA enzyme inhibition, selectivity counter-screen; Potency, µM (top dose mostly 57.5 µM), for the others: at the highest dose activity, negative = inhibition, hits mostly inhibitors; hit rate 4% among 1,500; also: % is scaled to controls: 0 for no effect and ±100 for the full control effect; nearly all actives have a fitted effect of over 60% in size
Target sequence (P00883 whole entry, looked up): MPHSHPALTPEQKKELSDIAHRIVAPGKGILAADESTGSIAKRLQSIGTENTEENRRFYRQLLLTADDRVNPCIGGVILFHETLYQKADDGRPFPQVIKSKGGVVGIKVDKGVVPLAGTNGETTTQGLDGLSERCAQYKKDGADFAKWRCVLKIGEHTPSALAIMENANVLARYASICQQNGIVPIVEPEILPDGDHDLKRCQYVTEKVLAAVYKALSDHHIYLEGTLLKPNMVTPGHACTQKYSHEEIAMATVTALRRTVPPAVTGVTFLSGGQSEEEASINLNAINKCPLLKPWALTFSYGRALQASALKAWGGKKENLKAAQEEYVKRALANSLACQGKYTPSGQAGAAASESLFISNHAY
GAPDH counter – qHTS Assay for Inhibitors of Fructose-1,6-bisphosphate Aldolase from Giardia Lamblia: Coupling assay counterscreen confirmation; shares compounds with Giardia FBPA inh-1; GAPDH coupling enzyme counterscreen, biochemical, qHTS; hit rate 6% among 1,500; AID 2795, 2010; Potency, µM (doses to about 57.5 µM), for the others: at the highest dose activity change, negative = inhibition, usual class: inhibitors; also: % is scaled to controls: 0 for no effect and ±100 for the full control effect; nearly all actives have a fitted effect of over 55% in size
* = called active by the depositor; u = inconclusive; x = not tested or not shown; ! = not active in a repeat; [ ] = another dose, or the depositor's remark. The list is not random: actives were taken first. Their share in the collection is about 1.1%. Unless noted, calls follow the shape of the dose curve; as a rule, active = well fitted curve in the direction sought with a large enough effect; inconclusive = small, poorly fitted or top-dose-only effect, or another doubt; inactive = no such curve, though single readings can be large; an effect the other way counts as inactive or inconclusive. Potency is read from the fitted curve at half-maximal effect.

SMILES	Giardia FBPA inh-1	SARS PLP yeast	AmpC inh no detg	AmpC detergent	Giardia growth	Mammalian tox	Giardia FBPA inh-2	Rabbit aldolase	GAPDH counter
Cc1ccc(N=Nc2c(O)ccc3n[nH]nc23)cc1	16µM*	-3%	-42%	-8%	u	-1%	u	-21%	-2%
OC[C@H]1OC(O)[C@@H](O)[C@@H](O)[C@H]1O (some centres not stated)	-5%	x	x	x	x	x	x	x	x
S=C(Nc1ccc(Oc2ccccc2)cc1)NC1CCCCC1	21%	-29%	-35%	4%	x	x	x	x	x
COc1cccc2nc(-c3cccs3)nc(NN3C(=O)C=C(C)C3=O)c12	-18%	x	x	x	x	x	x	x	x
O=C(CCCCCN1C(=O)[C@@H]2Cc3ccccc3CN2C1=O)N[C@@H](Cc1ccc(O)cc1)C(=O)O	27%	10%	53%	u	x	x	x	x	x
COc1cc(OC)c(C2CC(=O)N3CN(c4ccccc4)CSC3=C2C#N)cc1OC (configuration not stated)	u	7%	-6%	-10%	x	x	x	x	x
N#C/C(=N/Nc1ccc(OC(F)(F)F)cc1)C(N)=S	0%	-7%	-33%	-6%	x	x	x	x	x
CCCc1cc(-c2n[nH]c(=S)n2CC)cs1	0%	0%	-32%	2%	x	x	x	x	x
COc1ccc2nc(S(=O)Cc3ncc(C)c(OC)c3C)[nH]c2c1 (configuration not stated)	16µM*!	3%	-7%	-13%	u	-20%	-17%	-10%	-9%
COC1CCCCC1Nc1ccc(C)c(C)c1 (configuration not stated)	20µM*	18%	-21%	-12%	15%[10.4 µM]	16%	-6%	4%	3%
CC1=C(C#N)C(=O)N(C2CCS(=O)(=O)C2)C(=O)/C1=C\c1ccc(C)o1 (configuration not stated)	13µM*	0%	13%	-12%	47%	5%	u	u	u
Cc1[nH]c2ccccc2c1/C=N/Nc1nncn1N	13µM*	-3%	-12%	5%	-12%	-19%	u	u	-27%
COc1ccc(-n2c(C)cc(/C=N/Nc3nnc(C)n3N)c2C)cc1	6.3µM*	-35%	44%	u	9%[10.4 µM]	10%	20µM*	u	u
Cc1ccc(C(=S)N2CCN(Cc3ccccc3)CC2)s1	18µM*	-1%	-4%	-14%	24%	-23%	u	u	u
COc1cccc(C2CC(=O)N3CN(c4ccccc4F)CSC3=C2C#N)c1 (configuration not stated)	3.2µM*	-1%	-42%	u	-7%[10.4 µM]	19%	-20%	-26%	-6%
CC(C)CN1CN(Cc2ccco2)CNC1=S	0%	6%	-15%	1%	x	x	x	x	x
CCCCN(CC)C(=O)c1nn(C)c2c1CSc1ccccc1-2	x	x	x	21%	x	x	x	x	x
O=C(NC1CCCCC1)NC1CC2CCC(C1)N2C(=S)NCc1ccco1 (configuration not stated)	1%	-3%	-8%	6%	x	x	x	x	x
S=C1NCCOCCNC(=S)NCCOCCOCCOCCN1	4.5µM*	8%	-5%	-12%	-21%[38.3 µM]	-1%	7%	5%	1%
CN(C1=C(NC(=O)c2ccccc2)C(=O)c2ccccc2C1=O)C1CCS(=O)(=O)C1 (configuration not stated)	0.63µM*	-8%	-40%	-12%	25µM*	40µM*	u	u	6.3µM*
CCCCNCc1cc(Br)c(OCC(=O)N2CCOCC2)c(OC)c1	-3%	3%	-15%	-1%	x	x	x	x	x
COc1ccc(/C=N/NC(=S)Nc2ccccc2)cc1COc1ccc(F)cc1	7%	-3%	u	-5%	x	x	x	x	x
O=C(NC(=S)N1CCN(c2ccc(O)cc2)CC1)c1cccs1	13µM*	-1%	-14%	-6%	15%	14%	-19%	-2%	19%
O=C(CSc1nc2ncccc2[nH]1)Nc1c(F)cc(F)cc1Br	25µM*	-4%	-28%	-15%	-18%	7%	4%	5%	22%
COc1ccc(OC)c(C2CC(=O)N3CN(c4ccccc4F)CSC3=C2C#N)c1 (configuration not stated)	u	12%	-44%	-4%	x	x	x	x	x
SMILES	Giardia FBPA inh-1	SARS PLP yeast	AmpC inh no detg	AmpC detergent	Giardia growth	Mammalian tox	Giardia FBPA inh-2	Rabbit aldolase	GAPDH counter
COc1cc(Br)c(CN2CCCN(C)CC2)cc1OC	13µM*	-2%	1%	u	15%	10%	0%	7%	11%
Cc1cc(C)c2oc(-c3ccc(C)c(NC(=O)/C=C/c4ccco4)c3)nc2c1	x	x	x	-3%	x	x	x	x	x
O=C(CCSc1ccccc1)Nc1nnc(-c2cccs2)o1	16µM*	2%	-19%	5%	-13%[10.4 µM]	-14%	3%	5%	6%
C=CCc1c(C)nc(-c2ccccc2)nc1Nc1ccc(O)cc1	-2%	-2%	-47%	u	x	x	x	x	x
O=C(O)CCCCCN1C(=O)/C(=C\c2ccc(-c3ccc(Cl)cc3)o2)SC1=S	16µM*	-1%	-22%	1%	11%[10.4 µM]	4%	-4%	3%	15%
O=C(Nc1ccccc1)Oc1ccc[nH]c1=O	1.4µM*	-2%	-8%	-4%	13%[38.3 µM]	u	0.23µM*	0.73µM*	2.6µM*
CC(=O)c1cccc(NC(=O)CN2C(=O)CC(c3ccc(C)cc3C)=Nc3ccccc32)c1	x	x	x	-7%	x	x	x	x	x
CCn1c(C(C)NS(=O)(=O)c2ccc(Cl)cc2)n[nH]c1=S (configuration not stated)	11µM*	-7%	-22%	-3%	14%	-6%	6%	4%	13%
CCCCCN(CCCCC)C(=O)[C@H](CCC(=O)O)NC(=O)[C@H](Cc1ccc(OP(=O)(O)O)cc1)NC(C)=O	3%	x	x	x	x	x	x	x	x
CN(Cc1ccco1)S(=O)(=O)c1nnc(NC(=O)c2ccc(F)cc2)s1	20µM*	2%	-20%	u	7%[10.4 µM]	8%	u	32µM*	20µM*
COc1ccc(OC)c(C2CC(=O)N3CN(c4cccc(Cl)c4C)CSC3=C2C#N)c1 (configuration not stated)	1.4µM*	11%	-54%	0%	u	-9%	-29%	u	u
CC(=O)Nc1ccc2nc3c(=O)n(C)c(=O)n(C)c3nc2c1	18µM*	0%	-8%	5%	13%	-22%	u	u	40µM*
O=C(N/N=C/c1cccnc1)c1cc(O)c(O)c(O)c1	10µM*	0%	-19%	0%	u	6%	-25%	-20%	-8%
